In PubChem BioAssay (NCATS):
This is one part of the list. Inconclusive results are not listed. Calls of active or inactive are those of the source. Calls come from the whole dose curve; as a rule, active = well fitted inhibition curve with a large enough effect; inconclusive = small, poorly fitted or top-dose-only effect; inactive = no such curve, though single readings can be large or run the other way.

molecular target: Endonuclease 4 (Escherichia coli (strain K12)) (UniProt P0A6C1); experiment: Counterscreen for APE1 Inhibitors: qHTS Assay for Inhibitors of Endonuclease IV (AID 2565);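 note: plate controls were uninhibited enzyme wells for no effect and no enzyme buffer wells for full effect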; settings: E. coli Endo IV, fluorogenic AP-site DNA cleavage; series mostly up to 27.1 µM; activity change, negative = inhibition: at the top concentration
Text: Assay Provider: David M. Wilson, III, National Institute on Aging, NIH
Screening Center PI: Austin, C.P.
Screening Center: NIH Chemical Genomics Center [NCGC]
Escherichia coli endonuclease IV (Endo IV) is the key member of the AP endonuclease superfamily that catalyzes the cleavage of damaged DNA backbone immediately 5' of an AP site. E. coli EndoIV has the same functional activities as human APE1 but has no sequence or structural homology to the human protein. Herein, we utilize E. coli EndoIV to counter screen compound libraries as part of a high-throughput campaign for APE1 inhibitor identification. A concentration-response screen of the LOPAC1280 collection was performed under experimental conditions identical to those used in the APE1 screen.
Inhibition of APE1 activity was screened by utilizing double-stranded short substrate containing tetrahydrofuran (THF) abasic site labeled with rhodamine-type fluorophore (TAMRA) at the 5'-end and with non-fluorescent Black Hole Quencher-2 (BHQ-2) at the opposing 3'-end. An increase in the fluorescence intensity due to incision of the abasic site by APE1 was used to measure the enzyme activity.
Buffer: 50 mM Tris-HCl (pH 7.5) containing 50mM NaCl, 2 mM MgCl2, 1 mM DTT and 0.01% Tween-20.
Buffer in columns 3 and 4 as negative control (no enzyme).
Substrate: 50 nM final concentration of TAMRA/BHQ-2 substrate dispensed throughout the plate.
Enzyme: 2 nM E. coli EndoIV final concentration in columns 1, 2, 5-48. Column 1 is neutral (100% activity).
Control: Pintool transfer of control inhibitor NSC-13755 to column 2 of all assay plates. Two-fold, 16 pt dilution in duplicate to produce final concentrations in the 5.75 uM - 0.175 nM range.
Three uL of enzyme were dispensed to 1536-well Greiner black solid bottom plates. Compounds (23 nL) were transferred via Kalypsys pintool. The plates were incubated for 15 min at room temperature, and then 1 uL of substrate solution was added to start the reaction. The plates were immediately transferred into ViewLux High-throughput CCD imager (Perkin-Elmer) in order to measure the reaction progress in kinetic mode (three reads every 60 seconds) using 525 nm excitation and 598 nm emission fluorescence protocol. The fluorescence intensity difference between the third and the first time points was used to compute reaction progress.

| Compound | activity change, negative = inhibition |
| --- | --- |
| CC(C)(C)C(=O)OCc1nc(-c2ccc(O)c(O)c2)cs1 | 53.7% (inactive) |
| N/C(=N\OC(=O)Nc1ccccc1)c1ccno1 | 4.76% (inactive) |
| O=c1nc2s/c(=C\c3ccco3)c(=O)n2nc1Cc1ccccc1 | -1.5% (inactive) |
| O=C(CN1CCN(S(=O)(=O)/C=C/c2ccccc2)CC1)NC(=O)NCc1ccco1 | -5.66% (inactive) |
| Cc1ccc(Cc2cnc(N)s2)o1 | 8.03% (inactive) |
| O=C(Cc1ccc(S(=O)(=O)N2CCOCC2)s1)NCCC(c1ccccc1)c1ccccc1 | -9.69% (inactive) |
| C=CCn1c(=S)[nH]c2scc(-c3ccco3)c2c1=O | 13.8% (inactive) |
| Cc1cc(C)c2nc(-c3ccco3)cc(C(=O)O)c2c1 | 6.27% (inactive) |
| N#Cc1ccccc1CN1C(=O)S/C(=C/c2cccn2-c2cccc(C(=O)O)c2)C1=O | 14.2% (inactive) |
| COc1cc([C@H](Cc2ccccc2)NC(C)=O)oc(=O)c1 | 5.9% (inactive) |
| Cc1ccc(-c2nc(SCC(=O)Nc3ccccc3OC(F)F)c3c(C)c(C(=O)O)sc3n2)cc1 | -10.8% (inactive) |
